{"source": "PubChem BioAssay AID1053118", "about": "(Broad Institute, 2014)", "note": "Results with a measured potency or affinity are listed apart. Active and inactive are the calls of the source.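 Rule for the calls: active = fitted half-maximal concentration for ATP signal loss at most twice the top valid dose; inconclusive = flat curve between -70 and -30%, or an invalid fit; inactive = flat within ±30%, wrong direction, or potency past limit.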"}
{"assay": "viability loss in HepG2 hepatoma cells – cell-based, cherry-picks, set 5, cytotoxicity control, dose response (AID 1053118)", "settings": "ATP luminescence, 72 h; series mostly up to 26 µM"}
{"smiles": "O=S(=O)(c1cccc(F)c1)N1CC[C@@H]2[C@H]1c1cc(-c3cccc(F)c3)ccc1N[C@@H]2CO", "outcome": "inactive"}
{"smiles": "CN1c2ccc(-c3ccccc3)cc2[C@@H]2[C@@H](CCN2C(=O)CN2CCOCC2)[C@@H]1CO", "outcome": "inactive"}
{"smiles": "COc1ccc(-c2csc(CCn3nc(C)cc3C)n2)cc1OC", "outcome": "inactive"}
{"smiles": "CO[C@H]1CN(C)C(=O)c2cc(NC(C)=O)ccc2OC[C@@H](C)N(C(=O)CN2CCOCC2)C[C@H]1C", "outcome": "inactive"}
{"smiles": "Cc1ccc([N+](=O)[O-])cc1NC(=O)CN(C(=O)c1ccccc1Cl)C1CCCCC1", "outcome": "inactive"}
{"smiles": "CC(C)(C)[S@](=O)N1Cc2cc(C(=O)NCc3ccccc3F)nc(-c3cccc(-c4cncnc4)c3)c2[C@@H]1CCO", "outcome": "inactive"}
{"smiles": "CCCc1cc(C(=O)OC)c(NC(=O)CCC(=O)O)s1", "outcome": "inactive"}
{"smiles": "C[C@H](O)C#Cc1ccc2c(c1)O[C@@H](CN(C)C)[C@H](C)CN([C@H](C)CO)S2(=O)=O", "outcome": "inactive"}
{"smiles": "OC(CNC1CCCc2ccccc21)COc1c(Cl)cccc1Cl", "note": "(configuration not stated)", "outcome": "inactive"}
{"smiles": "COc1cccc(-c2ccc3c(c2)[C@H]2[C@H](CCN2S(=O)(=O)c2cccc(OC)c2)[C@H](CO)N3)c1", "outcome": "inactive"}
{"smiles": "C[C@@H]1CN([C@H](C)CO)C(=O)c2cc(-c3ccccc3)cnc2O[C@@H]1CN(C)Cc1ccccc1", "outcome": "inactive"}
{"smiles": "Cn1cnc(S(=O)(=O)N2CCN(c3ccccc3)CC2)c1", "outcome": "inactive"}
{"smiles": "COCC(=O)Nc1ccc2c(c1)C(=O)N(C)[C@@H]1CC[C@@H](CC(=O)NCc3ccccc3Cl)O[C@H]1CO2", "outcome": "inactive"}
{"smiles": "O=C(NCc1ccccc1)c1ccc(-c2cn[nH]c2)c2ccoc12", "outcome": "inactive"}
{"smiles": "Cc1cccc(NC(=O)Nc2ccc(S(=O)(=O)Nc3onc(C)c3C)cc2)c1", "outcome": "inactive"}
{"smiles": "N#C[C@@H]1[C@H](c2ccccc2C2=CCCCC2)[C@H](CO)N1S(=O)(=O)c1ccccc1", "outcome": "inactive"}
{"smiles": "O=C(Nc1ccccc1F)N1C[C@H]2[C@@H](c3ccccc31)[C@@H](CO)N2C(=O)C1CC1", "outcome": "inactive"}
{"smiles": "C[C@@H]1CN([C@H](C)CO)C(=O)c2cccc(NC(=O)Nc3ccc(C(F)(F)F)cc3)c2O[C@H]1CN(C)C(=O)Nc1cccc2ccccc12", "outcome": "inactive"}
{"smiles": "CN1c2ccc(-c3ccccc3)cc2[C@H]2[C@H](CCN2C(=O)CN2CCOCC2)[C@@H]1CO", "outcome": "inactive"}
{"smiles": "O=C(CN1CCCC1)Nc1ccc(Oc2ccc(NC(=O)CN3CCCC3)cc2)cc1", "outcome": "inactive"}
{"smiles": "O=C(CSc1nc2ncc(Cl)cc2[nH]1)c1c[nH]c2ccccc12", "outcome": "inactive"}
{"smiles": "COc1cccc(-c2ccc3c(c2)[C@@H]2[C@@H](CCN2S(=O)(=O)c2cccc(OC)c2)[C@@H](CO)N3)c1", "outcome": "inactive"}
